The source of these data is PubChem BioAssay (Tox21).

SMILES strings stand for the structures. Results filed as inconclusive are left out. Active and inactive are the calls of the source. Unless noted, calls follow the shape of the dose curve; as a rule, active = well fitted curve in the direction sought with a large enough effect in the repeat runs; inconclusive = weak or mixed curves; inactive = no such curve, though single readings can be large; an effect the other way counts as inactive or inconclusive.

Assay [1] can be described thus: qHTS assay to identify aromatase inhibitors - cell viability counter screen (AID 743084).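 Also: cells stimulated with testosterone during compound exposure; nearly all actives have a fitted effect of over 55% in size.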 Also: potency is read from the fitted curve at half-maximal effect. On the technique in general: Quantitative high-throughput screening tests each substance at several concentrations.
Assay [2] in a line: qHTS assay to identify small molecule that activate the aryl hydrocarbon receptor (AhR) signaling pathway - cell viability counter screen (AID 743086).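 Also: HepG2 liver cells carrying the AhR DRE luciferase reporter; series mostly up to about 70 µM; nearly all actives have a fitted effect of over 45% in size.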 A digest of the protocol:
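HepG2-AhR-luc (HG2L7.5c1) cells, 4000/well, treated 24 h at 37 C with compound; viability measured as CellTiter-Fluor fluorescence after 30 min in the same wells as the luciferase read.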

The nature of assay [3]: qHTS assay to identify small molecule antagonists of the peroxisome proliferator-activated receptor gamma (PPARg) signaling pathway - cell viability counter screen (AID 743194). Also: nearly all actives have a fitted effect of over 55% in size. A digest of the protocol:
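Cytotoxicity counter screen in PPARg-bla HEK293H cells, same wells as reporter assay. Compounds plus 50 nM rosiglitazone (final) for 17 h at 37 C, then viability read by CellTiter-Glo luminescence.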

Assay [4] is described as follows: qHTS assay for small molecule agonists of the antioxidant response element (ARE) signaling pathway (AID 743202; active = well fitted activation curve with a large enough effect in the signal ratio in the repeat runs, not every such curve was filed as active; the % refers to the signal ratio; also: potency is read from the fitted curve at half-maximal effect). The gist of the method: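 HepG2 ARE-bla cells; 16 h treatment at 37 C; FRET-based beta-lactamase fluorescence read after 2 h substrate incubation at room temperature.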
A short description of assay [5]: qHTS assay for small molecule agonists of the antioxidant response element (ARE) signaling pathway - cell viability counter screen (AID 743203; calls by dose curve; also: nearly all actives have a fitted effect of over 55% in size). A digest of the protocol: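 ATP content via CellTiter-Glo luminescence served as the viability measure. Cells: ARE-bla HepG2, 2,000 per well. Exposure: 16 hrs, 37C/5% CO2.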
Assay [6] in a line: qHTS assay for small molecule activators of the heat shock response signaling pathway - cell viability counter screen (AID 743209). Also: nearly all actives have a fitted effect of over 50% in size. Also: potency is read from the fitted curve at half-maximal effect. The gist of the method:
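Compounds dissolved in DMSO were added to overnight-plated HSE-bla HeLa cells and left 5 h at 37 C. Cell viability was quantified by luminescence using CellTiter-Glo.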

A short description of assay [7]: qHTS assay for small molecule activators of the heat shock response signaling pathway (AID 743210; active = well fitted activation curve with a large enough effect in the signal ratio in the repeat runs, with a control signal flat, not every such curve was filed as active; the % refers to the signal ratio;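 also: HeLa cells with beta-lactamase reporter driven by heat shock elements; series mostly up to about 63 µM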). The gist of the method:
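Following overnight attachment, HSE-bla HeLa cells received test compounds for 5 h at 37 C; beta-lactamase activity was then detected via FRET substrate fluorescence.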

The target in assay [8] is Peroxisome proliferator-activated receptor gamma (Homo sapiens) (UniProt P37231). Nature of the assay: qHTS assay to identify small molecule agonists of the peroxisome proliferator-activated receptor gamma (PPARg) signaling pathway (AID 743094; active = well fitted activation curve with a large enough effect in the signal ratio in the repeat runs, not every such curve was filed as active; the % refers to the signal ratio; also: potency is read from the fitted curve at half-maximal effect). The gist of the method: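 Agonism was assessed in a beta-lactamase reporter system, HEK293H cells with a stably integrated UAS-bla construct under PPARg control; the 17 h treatment at 37C preceded a 1 h room-temperature FRET substrate read.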

The target is the same in assay [9]. As to the kind of experiment: qHTS assay to identify small molecule antagonists of the peroxisome proliferator-activated receptor gamma (PPARg) signaling pathway (AID 743191; calls by dose curve; also: series mostly up to about 63 µM; nearly all actives have a fitted effect of over 30% in size). The gist of the method:
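GeneBLAzer PPARg UAS-bla HEK293H cells, 5 h post-plating, exposed to compounds 17 h at 37C. LiveBLAzer B/G FRET substrate added for 1 h at room temperature; beta-lactamase reporter read by fluorescence intensity.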

The target in assay [10] is Aryl hydrocarbon receptor (Homo sapiens) (UniProt P35869). Nature of the assay: qHTS assay to identify small molecule that activate the aryl hydrocarbon receptor (AhR) signaling pathway (AID 743085).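 Also: HG2L7.5c1 human HepG2 liver cells with stably integrated DRE-driven firefly reporter; series mostly up to about 70 µM; nearly all actives have a fitted effect of over 15% in size.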 A digest of the protocol:
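Reporter assay in engineered HepG2 line HG2L7.5c1, whose plasmid carries twenty dioxin responsive elements upstream of firefly luciferase. Treatment lasted 24 h at 37C; ONE-Glo luminescence gauged induction.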

Chain of Peroxisome proliferator-activated receptor gamma (Homo sapiens) (P37231 whole entry, looked up): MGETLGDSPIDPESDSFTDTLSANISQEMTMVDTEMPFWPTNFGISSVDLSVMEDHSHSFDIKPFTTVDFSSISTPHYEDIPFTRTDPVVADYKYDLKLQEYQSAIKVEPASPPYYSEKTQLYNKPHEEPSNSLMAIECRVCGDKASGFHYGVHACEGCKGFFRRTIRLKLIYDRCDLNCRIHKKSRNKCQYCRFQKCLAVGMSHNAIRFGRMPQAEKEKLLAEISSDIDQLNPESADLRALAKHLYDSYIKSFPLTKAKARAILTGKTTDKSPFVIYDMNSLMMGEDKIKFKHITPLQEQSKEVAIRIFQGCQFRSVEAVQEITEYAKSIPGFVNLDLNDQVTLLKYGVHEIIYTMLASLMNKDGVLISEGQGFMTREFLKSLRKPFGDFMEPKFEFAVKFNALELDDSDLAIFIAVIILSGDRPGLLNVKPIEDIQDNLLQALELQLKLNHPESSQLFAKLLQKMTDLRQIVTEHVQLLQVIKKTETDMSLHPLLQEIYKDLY
Chain of Aryl hydrocarbon receptor (Homo sapiens) (P35869 whole entry, looked up): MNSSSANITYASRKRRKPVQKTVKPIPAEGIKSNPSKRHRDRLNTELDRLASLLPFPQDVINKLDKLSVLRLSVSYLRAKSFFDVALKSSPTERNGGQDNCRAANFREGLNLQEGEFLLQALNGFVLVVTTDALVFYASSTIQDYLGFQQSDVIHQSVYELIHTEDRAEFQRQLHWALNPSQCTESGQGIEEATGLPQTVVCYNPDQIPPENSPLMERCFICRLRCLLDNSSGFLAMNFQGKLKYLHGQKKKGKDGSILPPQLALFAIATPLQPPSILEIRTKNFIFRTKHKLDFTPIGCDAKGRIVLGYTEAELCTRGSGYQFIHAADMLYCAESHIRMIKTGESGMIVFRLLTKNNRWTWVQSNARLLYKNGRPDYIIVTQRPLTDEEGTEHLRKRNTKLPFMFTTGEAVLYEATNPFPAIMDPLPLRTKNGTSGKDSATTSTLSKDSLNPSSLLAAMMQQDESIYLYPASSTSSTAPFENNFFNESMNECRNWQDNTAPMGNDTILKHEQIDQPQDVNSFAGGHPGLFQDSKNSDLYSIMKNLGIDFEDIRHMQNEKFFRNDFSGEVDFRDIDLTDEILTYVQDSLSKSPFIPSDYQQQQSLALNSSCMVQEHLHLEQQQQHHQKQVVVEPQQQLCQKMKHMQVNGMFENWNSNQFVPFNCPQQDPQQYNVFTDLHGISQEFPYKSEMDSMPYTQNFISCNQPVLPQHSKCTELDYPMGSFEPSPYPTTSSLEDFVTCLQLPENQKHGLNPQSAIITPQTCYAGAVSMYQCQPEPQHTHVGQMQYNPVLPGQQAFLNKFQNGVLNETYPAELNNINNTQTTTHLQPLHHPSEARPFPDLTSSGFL

As to `O=C(O)C(c1ccc(Cl)cc1)c1ccc(Cl)cc1`, the Potency entry in assay [1], in [2], in [3], in [4], in [5] and in assay [6] was “inactive” throughout. In addition, the compound was called inactive in assay [7].

Consider `CCOC(=O)C1=C(C)NC(C)=C(C(=O)OC)C1c1cccc([N+](=O)[O-])c1` (centres undefined), for which the Potency entry in [1], in [2], in assay [8], in [4], in assay [5] and in [6] was “inactive” in each case. Also, the call in [7] was inactive.

In the case of `Cc1c(Cn2ccnc2)c2ccccc2n1CCC(=O)O`, the Potency result in assay [1], in assay [2], in assay [8], in [3] and in assay [6] was “inactive” in each case. Moreover, the compound was classed as inactive in assay [7].

`CCCCCCCCCCCCCCCBr`: the Potency entry in [1], in [2], in assay [8], in [3], in assay [4] and in assay [5] was “inactive” throughout. For the same compound, the Potency result in assay [6] was “inactive”. In addition, the outcome in assay [7] was inactive.

Take `c1ccc(OCc2ccc(CCCN3CCOCC3)cc2)cc1`: the Potency entry in assay [1], in assay [2], in assay [8], in assay [3], in assay [5] and in assay [6] was “inactive” in each case. Besides, the result in assay [7] was inactive.

Consider `CC(=O)N(O)CCCCCNC(=O)CCC(=O)N(O)CCCCCNC(=O)CCC(=O)N(O)CCCCCN`, for which the Potency entry in [1], in [2], in assay [8], in assay [3], in [5] and in assay [6] was “inactive” each time. The compound was called inactive in assay [7].

In the case of `CC(C)CC=O`, the Potency result in assay [1], in [2], in assay [8], in [4], in [5] and in [6] was “inactive” in each case. The result in assay [7] was inactive.

As for `O=C(O)Cn1c(C(=O)Nc2nc(-c3ccccc3Cl)cs2)cc2ccccc21`, the Potency result in assay [1], in [2], in assay [9], in assay [3], in [5] and in [6] was “inactive” each time. For the same compound, the Potency in assay [4] is 21.1 µM (active).

With `OCCC1CCCCN1` (centres undefined), the Potency entry in assay [1], in assay [2], in assay [8], in assay [3] and in assay [6] was “inactive” each time. For the same compound, the compound was classed as inactive in [7].

For `CC1=CC(=O)/C(=C(/C)O)C(=O)O1`, the Potency result in assay [1], in assay [2], in assay [8], in assay [3], in assay [4] and in assay [5] was “inactive” each time. For the same compound, the Potency entry in assay [6] was “inactive”. Moreover, the result in assay [7] was inactive.

As to `Cc1ccc(C(N)=O)cc1N`, the Potency result in [1], in assay [2], in assay [8], in assay [3], in assay [4] and in [6] was “inactive” each time. In addition, the compound was called inactive in assay [7].

As for `C1CCC2OC2C1` (centres undefined), the Potency result in [1], in assay [2], in [8], in assay [5] and in assay [6] was “inactive” in each case. Also, in assay [7], the call was inactive.

As to `OC(CCN1CCCCC1)(c1ccccc1)C1CCCCC1` (centres undefined), the Potency entry in [1], in assay [2], in assay [8], in [4], in [5] and in [6] was “inactive” each time. Besides, the call in [7] was inactive.

`C1=Cc2ccccc2C1`: the Potency entry in assay [1], in assay [2], in assay [8], in assay [4], in assay [5] and in assay [6] was “inactive” throughout. Moreover, in assay [7], the compound was classed as inactive.

On to `O=C(O)c1cccc(N(Cc2cccnc2)c2ccc(OC(F)F)c(OC(F)F)c2)c1`, for which the Potency result in [1], in assay [2], in [3], in assay [5] and in [6] was “inactive” each time. The compound was called inactive in [7].

As for `O=C1[C@H](CC[C@H](O)c2ccc(F)cc2)[C@@H](c2ccc(O)cc2)N1c1ccc(F)cc1`, the Potency result in assay [1], in assay [2], in [8], in assay [3] and in [6] was “inactive” throughout. Also, the compound was called inactive in [7].

In the case of `Cc1ccccn1`, the Potency result in assay [1], in assay [2], in assay [3], in assay [4], in assay [5] and in assay [6] was “inactive” throughout. The result in [7] was inactive.

For `C=CC(=O)OCC(C)OCC(C)OCC(C)OC(=O)C=C` (centres undefined), the Potency in assay [1] is 48.6 µM (active); in assay [6], 15.5 µM (active). Also, the Potency entry in assay [2], in [3] and in [5] was “inactive” each time.

Regarding `CC(CN)CCCN` (centres undefined), the Potency entry in assay [1], in assay [2], in assay [8], in assay [3], in [4] and in assay [5] was “inactive” in each case. In [6], the Potency entry was “inactive”. Further, the result in assay [7] was inactive.

`C=CC(=O)OCCOC(=O)CCC(=O)O`: the Potency in assay [1] was 61.1 µM (active); in assay [8] it was 54.9 µM (active). For the same compound, the Potency result in assay [2], in [3], in [5] and in assay [6] was “inactive” each time. For the same compound, in assay [7], the result was inactive.

For the compound `CCOc1ccc2[nH]cc(C(=O)NCc3ccccc3)c(=O)c2n1`, the Potency result in assay [1], in [2], in assay [8], in assay [3], in assay [5] and in [6] was “inactive” in each case. In addition, in assay [4], the Potency is 15.4 µM (active). In addition, the outcome in assay [7] was inactive.

For the compound `O=S1(=O)N=C(O)c2ccccc21`, the Potency entry in assay [1], in assay [2], in [4], in assay [5] and in assay [6] was “inactive” in each case.

`O=C(CC(=O)c1ccccc1)c1ccccc1`: the Potency entry in [1], in assay [2], in assay [8] and in assay [6] was “inactive” throughout. Further, the Potency in assay [4] is 23.3 µM (active). For the same compound, the compound was classed as inactive in [7].

Turning to `CC1CCc2cc(F)cc3c(=O)c(C(=O)O)cn1c23` (centres undefined), the Potency result in assay [2], in assay [3], in [4], in assay [5] and in [6] was “inactive” in each case. Further, in assay [7], the compound was classed as inactive.

Regarding `CCOc1ccc(NC(=O)CC(C)=O)cc1`, the Potency result in assay [1], in [2], in assay [4], in assay [5] and in [6] was “inactive” each time. The result in [7] was inactive.

For the compound `CC(C)(Oc1ccc(Cl)cc1)C(=O)OCCCOC(=O)C(C)(C)Oc1ccc(Cl)cc1`, the Potency result in assay [3], in assay [4], in assay [5] and in assay [6] was “inactive” throughout. The result in assay [7] was inactive.

As to `CCCC(C)C`, the Potency entry in assay [10], in assay [2], in assay [8], in assay [3], in assay [4] and in assay [5] was “inactive” in each case. In addition, the Potency entry in [6] is “inactive”. Also, in assay [7], the call was inactive.

Consider `CNCC[C@@H](Oc1ccccc1C)c1ccccc1`, for which the Potency entry in [1], in [3] and in assay [5] was “inactive” throughout. Besides, the compound was called inactive in [7].
